# Source: PubChem BioAssay (NCATS)
# Inconclusive results are not listed. Where a call stands in place of a potency, no number is given. Calls of active or inactive are those of the source. Calls follow the shape of the dose curve; as a rule, active = well fitted curve in the direction sought with a large enough effect; inconclusive = small, poorly fitted or top-dose-only effect, or another doubt; inactive = no such curve, though single readings can be large; an effect the other way counts as inactive or inconclusive.
# Assay: qHTS of pediatric cancer cell lines to identify multiple opportunities for drug repurposing: Confirmatory screen for MG 63 (6-TG R) cells (AID 1347119); also: nearly all actives have a fitted effect of over 55% in size
# Conditions: MG-63 (6-TG resistant) osteosarcoma viability; series mostly up to 45.9 µM
# In short: (§1)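 Viability after 48 h compound treatment at 37C, 500-1,000 cells/well, read as ATP luminescence with CellTiter-Glo. Primary screens used 11-point (MIPE, 0.78 nM-46 µM) or 8-point (NPC, 0.59 nM-46 µM) final concentrations; follow-up screens used 11-point dilutions.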
# Potency is read from the fitted curve at half-maximal effect.
row,SMILES,Potency
1,COCCn1c2c([n+](Cc3cnccn3)c1C)C(=O)c1ccccc1C2=O,0.0737 µM (active)
2,O=C(C=Cc1cccc(S(=O)(=O)Nc2ccccc2)c1)NO,2.69 µM (active)
3,Cc1ccc(C(=O)Nc2ccc(CN3CCN(C)CC3)c(C(F)(F)F)c2)cc1C#Cc1cnc2cccnn12,inactive
4,Nc1ccccc1NC(=O)c1ccc(CNC(=O)OCc2cccnc2)cc1,2.4 µM (active)
5,CC(=O)Nc1nc(C)c(-c2ccc(Cl)c(S(=O)(=O)NCCO)c2)s1,2.33 µM (active)
6,Cc1[nH]nc2ccc(-c3cncc(OC[C@@H](N)Cc4ccccc4)c3)cc12,3.69 µM (active)
7,O=c1[nH]nc(Sc2ncc([N+](=O)[O-])s2)n1-c1ccc2c(c1)OCCO2,11.7 µM (active)
8,Cc1nc(N)ncc1-c1nc(N2CCOCC2)c2sc(C(C)(C)O)cc2n1,0.465 µM (active)
9,COc1c(OCCCN2CCOCC2)ccc2c3n(c(=NC(=O)c4cnc(N)nc4)nc12)CCN3,0.229 µM (active)
10,Nc1cc(C(F)(F)F)c(-c2cc(N3CCOCC3)nc(N3CCOCC3)n2)cn1,3.69 µM (active)
11,COc1ccc(-n2nc(C(N)=O)c3c2C(=O)N(c2ccc(N4CCCCC4=O)cc2)CC3)cc1,inactive
12,C=CC(=O)Nc1cc2c(Nc3ccc(F)c(Cl)c3)ncnc2cc1C#CC(C)(C)N1CCN(C)CC1,4.27 µM (active)
13,CCNC(=O)Nc1ccc2ncc(Nc3ccc(C)cc3)nc2n1,inactive
14,C=CC(=O)Nc1cccc(Oc2nc(Nc3ccc(N4CCN(C)CC4)cc3OC)ncc2Cl)c1,23.3 µM (active)
15,CNC(=O)c1c(F)cccc1Nc1nc(Nc2cc3c(cc2OC)CCN3C(=O)CN(C)C)nc2[nH]ccc12,3.69 µM (active)
16,CCn1cc(-c2ccnc3[nH]c(-c4cccc(CN(C)C)c4)cc23)c(-c2ccc(NC(=O)N(C)C)cc2)n1,1.85 µM (active)
17,Cc1cc(N2CCOCC2)cc2[nH]c(-c3c(NC[C@@H](O)c4cccc(Cl)c4)cc[nH]c3=O)nc12,0.329 µM (active)
18,CNC(=O)CN1CCC(Oc2cc3c(Nc4cccc(Cl)c4F)ncnc3cc2OC)CC1,inactive
19,O=C(O)c1ccc2cc(-c3ccc(O)c(C45CC6CC(CC(C6)C4)C5)c3)ccc2c1,0.585 µM (active)
20,CC(C)(C)c1cc(C(C)(C)C)c(NC(=O)c2c[nH]c3ccccc3c2=O)cc1O,20.8 µM (active)
21,COc1ccc(-c2cc3c(C)nc(N)nc3n(C3CCC(OCCO)CC3)c2=O)cn1 (stereo unspecified),inactive
22,CCn1nnc2c(N3CCOCC3)nc(-c3ccc(NC(=O)Nc4ccc(C(=O)N5CCN(C)CC5)cc4)cc3)nc21,0.293 µM (active)
23,C=CCn1c(=O)c2cnc(Nc3ccc(N4CCN(C)CC4)cc3)nc2n1-c1cccc(C(C)(C)O)n1,1.31 µM (active)
24,Nc1ccn([C@@H]2O[C@H](CO)[C@H](O)C2(F)F)c(=O)n1,2.33 µM (active)
25,Cc1cc(Nc2ncnc3ccc(-c4ccc(CNCCS(C)(=O)=O)o4)cc23)ccc1Oc1ccn2ncnc2c1,inactive

# Assay: qHTS of pediatric cancer cell lines to identify multiple opportunities for drug repurposing: Confirmatory screen for control Hh wild type fibroblast cells (AID 1347121); also: nearly all actives have a fitted effect of over 70% in size
# Conditions: viability qHTS; series mostly up to 45.9 µM
# In short: as §1
row,SMILES,Potency
1,COCCn1c2c([n+](Cc3cnccn3)c1C)C(=O)c1ccccc1C2=O,0.261 µM (active)
2,Cc1ccc(C(=O)Nc2ccc(CN3CCN(C)CC3)c(C(F)(F)F)c2)cc1C#Cc1cnc2cccnn12,inactive
3,CNC(=O)c1nn(C)c2c1C(C)(C)Cc1cnc(Nc3ccc(N4CCN(C)CC4)cc3)nc1-2,inactive
4,NC(=O)c1cccc2cn(-c3ccc([C@@H]4CCCNC4)cc3)nc12,inactive
5,Cc1[nH]nc2ccc(-c3cncc(OC[C@@H](N)Cc4ccccc4)c3)cc12,23.3 µM (active)
6,CN(c1ncccc1CNc1nc(Nc2ccc3c(c2)CC(=O)N3)ncc1C(F)(F)F)S(C)(=O)=O,inactive
7,CC(C)c1cc(C(=O)N2Cc3ccc(CN4CCN(C)CC4)cc3C2)c(O)cc1O,inactive
8,COc1cc2c(NC3CCN(C(C)C)CC3)nc(C3CCCCC3)nc2cc1OCCCN1CCCC1,inactive
9,COc1ccc(-n2nc(C(N)=O)c3c2C(=O)N(c2ccc(N4CCCCC4=O)cc2)CC3)cc1,inactive
10,C=CC(=O)Nc1cc2c(Nc3ccc(F)c(Cl)c3)ncnc2cc1C#CC(C)(C)N1CCN(C)CC1,19.1 µM (active)
11,Cc1cn2c(-c3cn[nH]c3)cnc2c(Nc2ccc(C(=O)N3CCNCC3)cc2F)n1,inactive
12,O=C(NC1CCNCC1)c1[nH]ncc1NC(=O)c1c(Cl)cccc1Cl,inactive
13,CCNC(=O)Nc1ccc2ncc(Nc3ccc(C)cc3)nc2n1,inactive
14,CC(C)(C)c1cnc(CSc2cnc(NC(=O)C3CCNCC3)s2)o1,inactive
15,C=CC(=O)Nc1cccc(Oc2nc(Nc3ccc(N4CCN(C)CC4)cc3OC)ncc2Cl)c1,inactive
16,CC(C)CC(=O)Nc1n[nH]c2c1CN(C(=O)C1CCN(C)CC1)C2(C)C,inactive
17,Cc1ccc(-c2ncn(-c3ccc(Nc4nccc(-c5cccc(N6CCOCC6)c5)n4)cc3)n2)cn1,inactive
18,CNC(=O)CN1CCC(Oc2cc3c(Nc4cccc(Cl)c4F)ncnc3cc2OC)CC1,inactive
19,O=C(O)c1ccc2cc(-c3ccc(O)c(C45CC6CC(CC(C6)C4)C5)c3)ccc2c1,inactive
20,Cc1nc(Nc2n[nH]c3c2CN(C(=O)N[C@H](CN(C)C)c2ccccc2)C3(C)C)c2sccc2n1,inactive
21,COc1cccc(-c2ccc(NC(=O)C3=C(C(=O)O)CCC3)c(F)c2)c1,inactive
22,COc1ccc(-c2cc3c(C)nc(N)nc3n(C3CCC(OCCO)CC3)c2=O)cn1 (stereo unspecified),inactive
23,C=CCn1c(=O)c2cnc(Nc3ccc(N4CCN(C)CC4)cc3)nc2n1-c1cccc(C(C)(C)O)n1,inactive
24,CC(C)(C)OC(=O)Nc1ccc(-c2cc(C(=O)NCCCCCCC(=O)NO)no2)cc1,inactive
25,Cc1cc(Nc2ncnc3ccc(-c4ccc(CNCCS(C)(=O)=O)o4)cc23)ccc1Oc1ccn2ncnc2c1,inactive
26,CN1CC[C@@H](c2c(O)cc(O)c3c(=O)cc(-c4ccccc4Cl)oc23)[C@@H](O)C1,inactive
